Assay results taken from PubChem BioAssay.
Active and inactive are the calls of the source. Cut-off read from the data, not from the text of the source, unless noted: active = inhibition above about 80%; inactive = the rest.

Columns and labels:
[1] = tested on: Hepatitis C virus NS3 helicase; test: HCV NS3 helicase inhibitors, primary screen, biochemical, fluorescence polarization, LOPAC1280 library (AID 687035; in the data active = inhibition above about 37%); details: Purified HCV NS3 helicase, Cy5-dT15 ssDNA binding fluorescence polarization; stronger effect = higher value; concentration not given here
[2] = Cy5 fluorescence quenching or enhancement artefacts, artefact control for HCV NS3 helicase inhibitor project, biochemical, LOPAC1280 (AID 687037; call rule not given here); details: Cy5-DNA-NS3h complex fluorescence interference counterscreen
[3] = phospholipid biosynthesis inhibitors in animal cells, primary screen, cell-based, LOPAC library, screen 4 (AID 1347384; call rule not given here); details: phospholipid biosynthesis inhibition screen, at 10 µM
[4] = LFS_MB_P medulloblastoma growth inhibition, cell-based, chromothripsis tumors, cisplatin or BGB combos (AID 1671449); details: LFS_MB_P medulloblastoma cells;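 note: cells exposed for 96 hours; 0% = vehicle DMSO and 100% = killing by high DMSO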
[5] = HDN33 neuroblastoma growth inhibition, cell-based, chromothripsis tumors, cisplatin or BGB combos (AID 1671450); details: HDN33 neuroblastoma cells, stronger effect = higher value;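 note: cells exposed to compound for four days; 0% = vehicle DMSO and 100% = cell killing by high DMSO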
[6] = LFS_MB_1R medulloblastoma cell growth inhibition, synergistic combos for chromothripsis tumors, cisplatin or BGB combos (AID 1671452); details: LFS_MB_1R medulloblastoma cells, stronger effect = higher value;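 note: cells exposed for 96 hours before readout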
[7] = HTB85 osteosarcoma cell growth inhibition, synergistic combos for chromothripsis tumors, BGB or cisplatin IC20 combos (AID 1671453); details: HTB85 osteosarcoma cells, drug combinations, stronger effect = higher value;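 note: cells exposed for 96 hours before readout; 0% = vehicle DMSO and 100% = high DMSO killing control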
[8] = CRL2098 osteosarcoma cell growth inhibition, synergistic combos for chromothripsis tumors, BGB or cisplatin IC20 combos (AID 1671454); details: CRL2098 osteosarcoma cells, drug combinations, stronger effect = higher value;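 note: cells exposed for 96 h before readout; 0% = vehicle DMSO and 100% = killing by high DMSO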
[9] = HD-MB03 medulloblastoma cell growth inhibition, synergistic combos for chromothripsis tumors, BGB or cisplatin IC20 combos (AID 1671455; in the data active = inhibition above about 83%;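 note: 0% = vehicle DMSO and 100% = high DMSO as cytotoxic control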); details: HD-MB03 medulloblastoma cells, stronger effect = higher value
[10] = MDA-MB-436 breast carcinoma cell growth inhibition, synergistic combos for chromothripsis tumors, BGB or cisplatin combos (AID 1671458; call rule not given here;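 note: cells exposed for 96 hours; 0% = vehicle DMSO and 100% = killing by high DMSO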); details: MDA-MB-436 breast carcinoma growth inhibition, drug combinations, stronger effect = higher value
[11] = growth inhibition of BT084 medulloblastoma cells, cell-based, ICGC_MB145, cisplatin and BGB IC40 combos (AID 1671461); details: drug combinations, stronger effect = higher value;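 note: cells exposed to drugs for 96 hours; 0% = vehicle DMSO and 100% = high DMSO full killing control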
[12] = growth inhibition of RCMB18 medulloblastoma cells, cell-based, cisplatin and BGB IC40 combos (AID 1671462); details: stronger effect = higher value;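 note: cells exposed to compound for four days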
[13] = growth inhibition of CRL1545 osteosarcoma cells, cell-based, cisplatin and BGB IC20 combos (AID 1671464); details: stronger effect = higher value;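 note: cells exposed to compound for 96 hours before readout; 0% = vehicle DMSO and 100% = high DMSO killing control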
[14] = at 0.5 µM, stronger effect = higher value
[15] = measured here: combination with BGB IC20, at 0.005 µM
[16] = measured here: combination with BGB IC40, at 0.005 µM
[17] = measured here: combination with BGB IC40, at 0.05 µM
[18] = measured here: combination with cisplatin, at 0.5 µM, stronger effect = higher value
[19] = measured here: combination with cisplatin, at 5 µM, stronger effect = higher value
[20] = measured here: with BGB IC20 combination, at 0.5 µM
[21] = measured here: with cisplatin IC20 combination, at 0.5 µM
[22] = measured here: combination with cisplatin, at 0.5 µM
[23] = measured here: combination with cisplatin, at 5 µM
[24] = measured here: with BGB IC20, at 0.5 µM
[25] = measured here: with BGB IC20, at 5 µM
[26] = measured here: with cisplatin IC20, at 0.5 µM
[27] = measured here: with cisplatin IC20, at 5 µM
[28] = measured here: combination with BGB at IC20, at 0.5 µM
[29] = measured here: combination with cisplatin at IC20, at 0.5 µM
[30] = measured here: combo with BGB at IC20, at 0.5 µM
[31] = measured here: combo with cisplatin at IC20, at 0.5 µM
[32] = measured here: BGB combination, at 0.5 µM
[33] = measured here: BGB combination, at 5 µM
[34] = measured here: cisplatin combination, at 0.5 µM
[35] = measured here: cisplatin combination, at 5 µM
[36] = cisplatin combination, at 0.5 µM
[37] = measured here: BGB IC40 combination 0.05 uM, at 0.05 µM
[38] = measured here: BGB IC40 combination, at 0.05 µM

Q: Which inhibition [1] does the source give for O=C(O)C1CCCN(CCC=C(c2ccccc2)c2ccccc2)C1 (stereo unspecified) here?
A: Its inhibition is -1% (inactive).

Q: And the fluorescence ratio (interference) [2]?
A: The fluorescence ratio (interference) was 0.9 (inactive).

Q: For CCC(C)N(C)C(=O)c1cc2ccccc2c(-c2ccccc2Cl)n1 (stereo unspecified), which inhibition [1] is on record?
A: Its inhibition is 0% (inactive).

Q: What about the fluorescence ratio (interference) [2] of the same compound?
A: Its fluorescence ratio (interference) is 1 (inactive).

Q: And the outcome [3]?
A: Its outcome is “inactive”.

Q: Which results are given for CCc1c2c(nc3ccc(O)cc13)-c1cc3c(c(=O)n1C2)COC(=O)[C@]3(O)CC?
A: inhibition [4, 14]: -26% (inactive); inhibition [4, 15]: -6.89%; inhibition [4, 16]: -27.9%; inhibition [4, 17]: -20.9%; inhibition [4, 18]: -58.2%; inhibition [4, 19]: 87.9%; inhibition ([5]; BGB combo, at 5 µM): 98.3%; inhibition ([5]; at 0.5 µM): 84.1% (active); inhibition ([5]; cisplatin combo, at 5 µM): 98.4%; inhibition [5, 20]: 83%; inhibition [5, 21]: 82.2%; inhibition ([5]; single agent, at 5 µM): 96.3%; inhibition ([6]; at 0.5 µM): 74.1% (inactive); inhibition [6, 17]: -7.58%; inhibition [6, 22]: 77.6%; inhibition [6, 23]: 86.6%; inhibition ([7]; at 0.5 µM): 98.3% (active); inhibition [7, 24]: 96.1%; inhibition [7, 25]: 98.1%; inhibition [7, 26]: 99.1%; inhibition [7, 27]: 99.5%; inhibition ([7]; single agent, at 5 µM): 99.6%; inhibition ([8]; at 0.5 µM): 57.3% (inactive); inhibition [8, 28]: 88.7%; inhibition [8, 29]: 37.4%; inhibition ([9]; at 0.5 µM): 99.5% (active); inhibition [9, 30]: 99.5%; inhibition [9, 31]: 99.6%; inhibition ([10]; at 0.5 µM): 72.1% (inactive); inhibition [10, 32]: 67%; inhibition [10, 33]: 73.3%; inhibition [10, 34]: 71.2%; inhibition [10, 35]: 84.4%; inhibition ([11]; at 0.5 µM): 5.49% (inactive); inhibition [11, 36]: 45.3%; inhibition ([11]; cisplatin combination, at 5 µM): 33.9%; inhibition [11, 37]: -2.99%; inhibition ([11]; single agent, at 5 µM): 52.7%; inhibition ([12]; at 0.5 µM): 30.1% (inactive); inhibition ([12]; cisplatin combo, at 5 µM): 67.1%; inhibition [12, 38]: -24.6%; inhibition [12, 22]: 61.9%; inhibition ([12]; single agent, at 5 µM): 62.2%; inhibition ([13]; at 0.5 µM): 93.7% (active); inhibition [13, 20]: 98.1%; inhibition [13, 21]: 91.2%; inhibition ([13]; single agent, at 0.05 µM): 16.8%; inhibition ([13]; single agent, at 5 µM): 99.8%

Q: With O=C(O)CCc1ccc(NCc2cccc(Oc3ccccc3)c2)cc1 as the compound, how does the inhibition [1] read?
A: Its inhibition is 0% (inactive).

Q: And the fluorescence ratio (interference) [2]?
A: Its fluorescence ratio (interference) is 1 (inactive).

Q: What about the outcome [3] of the same compound?
A: Its outcome is “inactive”.

Q: With Oc1ccc2ccccc2c1SSc1c(O)ccc2ccccc12 as the compound, how does the inhibition [1] read?
A: Its inhibition is 3% (inactive).

Q: What about the fluorescence ratio (interference) [2] of the same compound?
A: The fluorescence ratio (interference) was 1 (inactive).

Q: What about the outcome [3] of the same compound?
A: The outcome was “inactive”.

Q: Which inhibition [1] does the source give for COc1cccc(-c2cc(=O)c3ccccc3o2)c1N here?
A: The inhibition was -1% (inactive).

Q: What about the fluorescence ratio (interference) [2] of the same compound?
A: Its fluorescence ratio (interference) is 1 (inactive).

Q: What about the outcome [3] of the same compound?
A: Its outcome is “inactive”.

Q: With O=C1NC(=O)C(c2ccccc2[N+](=O)[O-])=C1Nc1ccc(O)c(Cl)c1 as the compound, how does the inhibition [1] read?
A: Its inhibition is -2% (inactive).

Q: And the fluorescence ratio (interference) [2]?
A: Its fluorescence ratio (interference) is 1 (inactive).

Q: And the outcome [3]?
A: The outcome was “inactive”.

Q: With NC(=O)c1ccc2[nH]ccc2c1 as the compound, how does the inhibition [1] read?
A: The inhibition was 0% (inactive).

Q: What about the fluorescence ratio (interference) [2] of the same compound?
A: The fluorescence ratio (interference) was 1 (inactive).

Q: And the outcome [3]?
A: The outcome was “inactive”.

Q: Which results are given for O=c1[nH]c(-c2ccc(C(F)(F)F)cc2)nc2c1CSCC2?
A: inhibition [4, 14]: -18.1% (inactive); inhibition [4, 15]: 0.844%; inhibition [4, 16]: 12.4%; inhibition [4, 17]: -21.3%; inhibition [4, 18]: -36.1%; inhibition [4, 19]: -17.2%; inhibition ([5]; BGB combo, at 5 µM): 8.65%; inhibition ([5]; at 0.5 µM): -7.61% (inactive); inhibition ([5]; cisplatin combo, at 5 µM): 8.16%; inhibition [5, 20]: -5.54%; inhibition [5, 21]: -17.8%; inhibition ([5]; single agent, at 5 µM): 38.9%; inhibition ([6]; at 0.5 µM): -9.31% (inactive); inhibition [6, 17]: -26%; inhibition [6, 22]: -13.9%; inhibition [6, 23]: -59%; inhibition ([7]; at 0.5 µM): -23.5% (inactive); inhibition [7, 24]: -23%; inhibition [7, 25]: -21.9%; inhibition [7, 26]: -30.4%; inhibition [7, 27]: -19.6%; inhibition ([7]; single agent, at 5 µM): 3.2%; inhibition ([8]; at 0.5 µM): -39.2% (inactive); inhibition [8, 28]: -20.7%; inhibition [8, 29]: -76.4%; inhibition ([9]; at 0.5 µM): -8.71% (inactive); inhibition [9, 30]: -15.3%; inhibition [9, 31]: -8.24%; inhibition ([10]; at 0.5 µM): -4.6% (inactive); inhibition [10, 32]: -1.61%; inhibition [10, 33]: -2.42%; inhibition [10, 34]: -18.2%; inhibition [10, 35]: -5.9%; inhibition ([11]; at 0.5 µM): -4.59% (inactive); inhibition [11, 36]: -17.6%; inhibition ([11]; cisplatin combination, at 5 µM): -12.8%; inhibition [11, 37]: 7.96%; inhibition ([11]; single agent, at 5 µM): -20.3%; inhibition ([12]; at 0.5 µM): -18.1% (inactive); inhibition ([12]; cisplatin combo, at 5 µM): -47.8%; inhibition [12, 38]: -24.5%; inhibition [12, 22]: -29.6%; inhibition ([12]; single agent, at 5 µM): 13.3%; inhibition ([13]; at 0.5 µM): -34.9% (inactive); inhibition [13, 20]: -20.3%; inhibition [13, 21]: -44.5%; inhibition ([13]; single agent, at 0.05 µM): -54.3%; inhibition ([13]; single agent, at 5 µM): -18.2%
